Source: PubChem BioAssay
Calls of active or inactive are those of the source.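 How the source made its calls: active means growth inhibition above 50% at the single 2 µM test dose, taken to imply half-maximal potency below 2 µM; inactive means the rest.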

Assay: antimalarial activity against Dd2 strain (AID 2302);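 further: 0% = DMSO untreated growth and 100% = chloroquine plus artemisinin killed control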
Conditions: P. falciparum Dd2 in RBCs, LDH growth readout, 72 h; at 2 µM; stronger effect = higher value

Growth inhibition, active:
COc1ccc2nccc(NN=CC=Cc3ccccc3)c2c1 99%
CN(Cc1ccncc1)C(Cc1ccccc1)C1CCN(Cc2ccc(O)c(Cl)c2)CC1 (stereo not given) 97%
Cc1oc(-c2ccccc2)nc1CCOc1ccc(C[C@H](Nc2ccccc2C(=O)c2ccccc2)C(=O)NCc2ccccn2)cc1 54%
COc1ccc(F)cc1-c1ccccc1CNC(=O)CN(C)S(=O)(=O)c1cc(C)cc(Cl)c1C 73%
c1ccc(CCNc2ccnc(Nc3ccc4n[nH]nc4c3)n2)cc1 95%
Oc1ccc(Cl)cc1Nc1nc(C(F)(F)F)nc2ccccc12 63%
CCOc1ccc(-c2nonc2NC(=O)c2ccc(OC)cc2)cc1OCC 77%
Cc1noc(C)c1-c1cccc(CNCc2cccc(-c3cccc(-c4nc5ccc(F)cc5[nH]4)c3)c2)c1 73%
C=CCOC(=O)N1CCC(CNCc2ccc(-c3cccc(-c4nc5ccc(F)cc5[nH]4)c3)cc2)C1 (stereo not given) 99%
CC(Sc1nc2sccc2c(=O)n1C)C(=O)Nc1ccc2c(c1)OCO2 (stereo not given) 100%
CCN(CC)S(=O)(=O)c1cc(-c2ccc(=O)n(CC(=O)c3ccc(C)cc3)n2)ccc1C 66%
CC[C@H](C)CNC(=O)c1cncc(-c2ccc(CN3CCC(N4CCCC4)CC3)cc2)c1 100%
Cc1c(C(=O)N(C)C)sc2c1c(=O)n(Cc1ccccc1)c(=O)n2CC(=O)Nc1ccccc1F 98%
COc1cc(NC(=O)Nc2cccc3ccccc23)c(OC)cc1Cl 71%
CCOC(=O)c1sc(C(C)Nc2ccccc2)nc1-c1ccccc1 (stereo not given) 91%
COc1ccc(C=Cc2cc(N)c3ccccc3n2)cc1Br 88%
COc1ccc(NS(=O)(=O)c2cc(NC(=O)Cn3ccccc3=O)ccc2N2CCCCC2)cc1 83%
NC1CCCN(Cc2ccc(-c3ccc(-c4nc5ccccc5[nH]4)s3)cc2)C1 (stereo not given) 99%
Clc1ccc(-c2ncc(-c3ccncc3)[nH]2)cc1Cl 63%
CN(C)CCNCc1ccc(-c2ccc(-c3nc4ccc(F)cc4[nH]3)cc2)cc1 99%
O=[N+]([O-])c1cccc(CNCC2CCN(Cc3ccc(-c4ccccc4)cc3)CC2)c1 91%

Growth inhibition, inactive:
C[C@@H]1CN(c2cnn(C/C=C/c3ccc(NC(=O)c4ccc5nonc5c4)cc3)c(=O)c2Cl)C[C@H](C)N1 35%
N#CC(NC(=O)C=Cc1ccccc1)c1ccccc1 (stereo not given) 3%
Cn1cc(Br)c(-c2cccc(Nc3ccnc4cc(-c5nccs5)ccc34)c2)n1 32%
O=C(/C=C/c1ccc(Cl)cc1)NCCCCCN1CCN(C(=O)Nc2ccc(Cl)c(C(F)(F)F)c2)CC1 5%
COc1c(C2CCN(CCCCNC(=O)c3ccc(-c4ccc(Cl)cc4)cc3)CC2)ccc2c1C(C)(C)CCC2(C)C 42%
Cc1ccc(CNC(=O)[C@H](CC(C)C)Nc2cc(C)nc(NCC3CCCCC3)n2)cc1 44%
O=c1ccc2ccc(F)c3c2n1CC3CN1CCC(NCc2ccc(-c3cccc(Cl)c3)nc2)CC1 (stereo not given) 33%
CCOc1cccc(C(=O)Nc2cccc(CN3CCCN(Cc4cccc(O)c4)CC3)c2)c1 18%
COc1ccc(-c2ccc(NC(=O)c3cccc(F)c3)cc2)cc1CN1CCCN(C)CC1 49%
Cc1ccc(Cl)cc1NC(=O)c1c(-c2ccccc2Cl)noc1C 37%
COc1ccc(NC(=O)/C=C/c2ccccc2Cl)cc1OCCN1CCC(O)(c2ccc(Cl)c(C(F)(F)F)c2)CC1 9%
O=[N+]([O-])c1ccc(Nc2nc(NN=Cc3cccc(O)c3)nc(N3CCCC3)n2)cc1 9%
CC(C)NCc1ccc(-c2ccc(NC(=O)c3ccc(Cl)cc3)cc2)cc1 8%
COc1ccc(CNC2Cc3ccccc3C2)cc1-c1ccc(S(=O)(=O)NCCc2ccccn2)s1 22%
COc1ccc(-c2cccc(CNC3CCN(C)CC3)c2)cc1S(=O)(=O)NCc1ccccc1 22%
Cc1cc(C)cc(N2C(N)=NC(N)=NC2(C)C)c1 6%
Nc1ncc(-c2ccc(Cl)c(Cl)c2)c(N)n1 -2%
COc1ccccc1C1CCN(C2CCC(NC(=O)/C=C/c3ccc(C(F)(F)F)cc3)CC2)CC1 (stereo not given) 7%
CCOc1cc(Cc2cnc(N)nc2N)cc(OC)c1OC 0%
